# Reference: the supplement of paper PMC12282887
# ± gives the standard deviation of the averaged measurements.
# How the values were obtained:
# Test in all cases: promoter activity interaction Z-score (Lux/OD deviation from empty-vector control); higher = stronger promoter induction by the compound
# [1] = tested on: E. coli BW25113 robp lux reporter
# Method in brief: (§1)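 Every compound was given at four 1:2 dilutions, in biological duplicates, to E. coli BW25113 carrying low-copy luxCDABE promoter reporters in wild-type or single-gene deletion backgrounds. Growth in 40 µl LB Lennox in 384-well plates at 37°C was followed by OD600 and luminescence readings every 30 min for 12 h, integrated over 0–8 h for wild type and 1–9 h for deletion strains, with wells below 10% of the median growth value excluded. Scores are Z-transformed residuals of growth-normalised luminescence fitted against a control.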
# [2] = tested on: E. coli BW25113 soxSp lux reporter
# Method in brief: as §1
# [3] = tested on: E. coli BW25113 tolCp lux reporter
# Method in brief: as §1
# [4] = 35.6 µg/ml, genetic background: wild type
# [5] = 35.6 µg/ml, genetic background: ΔmarA
# [6] = 35.6 µg/ml, genetic background: Δrob
# [7] = 35.6 µg/ml, genetic background: ΔsoxS
# [8] = 71.1 µg/ml, genetic background: wild type
# [9] = 71.1 µg/ml, genetic background: ΔmarA
# [10] = 71.1 µg/ml, genetic background: Δrob
# [11] = 71.1 µg/ml, genetic background: ΔsoxS
# [12] = 142.3 µg/ml, genetic background: wild type
# [13] = 142.3 µg/ml, genetic background: ΔmarA
# [14] = 142.3 µg/ml, genetic background: Δrob
# [15] = 142.3 µg/ml, genetic background: ΔsoxS
# [16] = 284.5 µg/ml, genetic background: wild type
# [17] = 284.5 µg/ml, genetic background: ΔmarA
# [18] = 284.5 µg/ml, genetic background: Δrob
# [19] = 284.5 µg/ml, genetic background: ΔsoxS
smiles,measurement,setting,value
CC[C@H](C)[C@H](N)C1=N[C@H](C(=O)N[C@@H](CC(C)C)C(=O)N[C@H](CCC(=O)O)C(=O)N[C@H](C(=O)N[C@H]2CCCCNC(=O)[C@H](CC(N)=O)NC(=O)[C@@H](CC(=O)O)NC(=O)[C@H](Cc3cnc[nH]3)NC(=O)[C@@H](Cc3ccccc3)NC(=O)[C@H]([C@@H](C)CC)NC(=O)[C@@H](CCCN)NC2=O)[C@@H](C)CC)CS1 [Bacitracin],promoter activity interaction Z-score,[1]; [4],0.859 ± 0.14
same,promoter activity interaction Z-score,[1]; [5],-0.334 ± 0.088
same,promoter activity interaction Z-score,[1]; [6],0.568 ± 0.89
same,promoter activity interaction Z-score,[1]; [7],0.00456 ± 0.7
same,promoter activity interaction Z-score,[1]; [8],0.186 ± 0.99
same,promoter activity interaction Z-score,[1]; [9],0.452 ± 0.16
same,promoter activity interaction Z-score,[1]; [10],0.266 ± 0.06
same,promoter activity interaction Z-score,[1]; [11],-0.45 ± 0.04
same,promoter activity interaction Z-score,[1]; [12],-0.429 ± 0.72
same,promoter activity interaction Z-score,[1]; [13],0.326 ± 0.28
same,promoter activity interaction Z-score,[1]; [14],-0.561 ± 0.13
same,promoter activity interaction Z-score,[1]; [15],-0.919 ± 0.74
same,promoter activity interaction Z-score,[1]; [16],-0.714 ± 0.18
same,promoter activity interaction Z-score,[1]; [17],-0.548 ± 0.32
same,promoter activity interaction Z-score,[1]; [18],-0.858 ± 1
same,promoter activity interaction Z-score,[1]; [19],-0.93 ± 0.068
same,promoter activity interaction Z-score,[2]; [4],0.0222 ± 0.019
same,promoter activity interaction Z-score,[2]; [5],-0.0752 ± 0.056
same,promoter activity interaction Z-score,[2]; [6],0.145 ± 0.063
same,promoter activity interaction Z-score,[2]; [7],-0.325 ± 0.089
same,promoter activity interaction Z-score,[2]; [8],-0.173 ± 0.011
same,promoter activity interaction Z-score,[2]; [9],-0.209 ± 0.049
same,promoter activity interaction Z-score,[2]; [10],-0.232 ± 0.096
same,promoter activity interaction Z-score,[2]; [11],-0.288 ± 0.14
same,promoter activity interaction Z-score,[2]; [12],-0.325 ± 0.11
same,promoter activity interaction Z-score,[2]; [13],-0.318 ± 0.0051
same,promoter activity interaction Z-score,[2]; [14],-0.254 ± 0.028
same,promoter activity interaction Z-score,[2]; [15],-0.236 ± 0.42
same,promoter activity interaction Z-score,[2]; [16],-0.265 ± 0.017
same,promoter activity interaction Z-score,[2]; [17],-0.188 ± 0.075
same,promoter activity interaction Z-score,[2]; [18],-0.556 ± 0.091
same,promoter activity interaction Z-score,[2]; [19],0.196
same,promoter activity interaction Z-score,[3]; [4],0.175 ± 0.14
same,promoter activity interaction Z-score,[3]; [5],0.3 ± 0.76
same,promoter activity interaction Z-score,[3]; [6],-0.634 ± 0.13
same,promoter activity interaction Z-score,[3]; [7],-0.127 ± 0.13
same,promoter activity interaction Z-score,[3]; [8],-0.904 ± 0.76
same,promoter activity interaction Z-score,[3]; [9],-0.251 ± 0.39
same,promoter activity interaction Z-score,[3]; [10],-0.77 ± 0.38
same,promoter activity interaction Z-score,[3]; [11],-0.771 ± 0.63
same,promoter activity interaction Z-score,[3]; [12],-1.08 ± 0.47
same,promoter activity interaction Z-score,[3]; [13],-0.183 ± 0.34
same,promoter activity interaction Z-score,[3]; [14],-0.421 ± 0.15
same,promoter activity interaction Z-score,[3]; [15],-0.321 ± 0.69
same,promoter activity interaction Z-score,[3]; [16],-0.273 ± 0.36
same,promoter activity interaction Z-score,[3]; [17],-0.299 ± 0.51
same,promoter activity interaction Z-score,[3]; [18],-1.24 ± 0.052
same,promoter activity interaction Z-score,[3]; [19],-0.245 ± 0.87
